# Source: the supplement of paper PMC4166925
# ± gives the standard deviation of the averaged measurements. The full ranking holds about 33,000 sequences; the median of “E-score (dimensionless, -0.5 to 0.5)” is about -0.049, and the highest 2% start at about 0.37. For the sample, the highest values were picked, then their nearest neighbours and some sequences at random.
# System: T1, PmTbr T-box DNA-binding domain (GST fusion)
# T1 sequence: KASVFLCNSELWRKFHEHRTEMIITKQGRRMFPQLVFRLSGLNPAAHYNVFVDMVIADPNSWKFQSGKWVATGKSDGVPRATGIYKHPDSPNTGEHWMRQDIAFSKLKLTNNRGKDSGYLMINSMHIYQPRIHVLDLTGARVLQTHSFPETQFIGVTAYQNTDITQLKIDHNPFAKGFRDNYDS
# Assay: PBM E-score of 8-mer (E-score (dimensionless, -0.5 to 0.5)); Tbr is Tbrain of the sea star Patiria miniata (Pm) or the sea urchin Strongylocentrotus purpuratus (Sp); higher = stronger binding preference
# Conditions: the construct has about 5 more residues each side
# Outline: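 GST-fused Tbr T-box DNA-binding domains (the whole T-box plus about five flanking residues) were expressed in BL21 E. coli at 20 °C and purified by glutathione affinity chromatography. Universal Agilent oligonucleotide arrays were made double-stranded by primer extension, incubated with 200 nM protein in PBS (pH 7.5), then scanned and quantified. Every ungapped 8-mer was scored from probe intensities. The Universal PBM Analysis Suite gave each word an enrichment E-score, averaged over duplicate arrays.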
row,Sequence,PBM E-score of 8-mer
1,AATTAAGG,-0.152 ± 0.064
2,CGTGCCAC,0.274 ± 0.03
3,ATCAAGCC,-0.0171 ± 0.049
4,CTAGGCCC,-0.274 ± 0.082
5,ATGCCAAC,0.0888 ± 0.00082
6,AAATTCTT,-0.155 ± 0.029
7,ACCGTCAC,0.288 ± 0.0081
8,ACATTACC,-0.144 ± 0.023
9,CCACACAA,0.0617 ± 0.024
10,CTCATCAC,0.249 ± 0.0053
11,GCACCCGC,0.333 ± 0.012
12,AGTGTGGA,0.354 ± 0.0036
13,CATCGCAA,0.0368 ± 0.039
14,CTCGCATC,0.176 ± 0.033
15,AACTTCGA,0.0686 ± 0.023
16,GTCACACA,0.3901 ± 0.0019
17,ACTCGCGA,0.38 ± 0.0065
18,GGCGCGCA,0.0945 ± 0.0047
19,GTAGGTAA,-0.141 ± 0.024
20,AAAGTGGC,0.234 ± 0.005
21,TTGCCAAA,0.11 ± 0.066
22,CGGGTCAC,0.113 ± 0.024
23,CTTCTATC,-0.198 ± 0.025
24,ATTGCGCG,0.0393 ± 0.076
25,AGGCGAGC,-0.25 ± 0.068
26,GTGTCATA,0.4057 ± 0.0013

row,Sequence,PBM E-score of 8-mer
1,AAGAGGTC,-0.101 ± 0.02
2,AACACTCC,0.288 ± 0.029
3,GCTAGCAC,0.33 ± 0.0063
4,CCTTCGCG,0.2566 ± 0.0012
5,CTTGACCC,-0.326 ± 0.035
6,CTGCCCTC,-0.067 ± 0.048
7,TCGAAAGA,-0.172 ± 0.05
8,CCCACACC,0.43 ± 0.019
9,CGGCGAAA,-0.1403 ± 0.00085
10,GTGTATCA,-0.00951 ± 0.055
11,GAACCTAC,-0.179 ± 0.00047
12,CTATACCA,-0.205 ± 0.013
13,AATTCATA,-0.105 ± 0.05
14,TAGGGCCA,-0.155 ± 0.032
15,GGTGCTTA,0.0849 ± 0.048
16,AATGTCGA,0.0192 ± 0.036
17,TATAAGGA,-0.154 ± 0.073
18,GTTCGCGA,0.338 ± 0.019
19,CCGACACC,0.448 ± 0.018
20,CCGCGAAC,0.271 ± 0.036
21,CGCTTCAG,-0.0405 ± 0.068
22,TACCTCCA,-0.00358 ± 0.099
23,CCGAAGTA,-0.302 ± 0.021
24,ACAGCTCA,0.237 ± 0.0098
25,CGTCGCAC,0.332 ± 0.021
26,AGGCGTTA,0.4486 ± 0.0021

row,Sequence,PBM E-score of 8-mer
1,CTCACGCA,0.306 ± 0.019
2,AAACACCA,0.268 ± 0.0077
3,GAGGTGGA,0.0566 ± 0.0027
4,CGCACGTC,0.354 ± 0.02
5,AATCTCTC,-0.0609 ± 0.011
6,GTGTGTTA,0.274 ± 0.012
7,GGTGTCAC,0.481 ± 0.0062
8,CGTTGTGA,0.2 ± 0.0095
9,ATGGTGAC,0.262 ± 0.049
10,AGTGTGTC,0.248 ± 0.0093
11,AGAACCCT,-0.229 ± 0.014
12,CCTCACCA,0.141 ± 0.045
13,CTGTTGGA,0.0599 ± 0.038
14,GGGGGTGA,0.2941 ± 0.0011
15,GGCGTGCA,-0.00275 ± 0.035
16,ATTCACAA,0.247 ± 0.024
17,ACTCGAAC,-0.0874 ± 0.031
18,CACAACAA,0.278 ± 0.0061
19,ATTGCGAA,0.27169 ± 0.00012
20,AAAGGTAC,-0.152 ± 0.021
21,GGCTAAAA,-0.22 ± 0.064
22,CACCTTAG,0.4473 ± 0.0023
23,AAGTGTGC,0.368 ± 0.0052
24,GCATTGCA,-0.0859 ± 0.03
25,AACACGGT,0.133 ± 0.049
26,ATAGCTAG,-0.0742 ± 0.12

row,Sequence,PBM E-score of 8-mer
1,CACACCGA,0.193 ± 0.0051
2,CAGTACCA,-0.0345 ± 0.056
3,CTTAAGAC,-0.218 ± 0.055
4,GAGAACCC,-0.0803 ± 0.011
5,ATGGTGTA,0.104 ± 0.021
6,GGGCGTAA,0.118 ± 0.012
7,CTGTCTTC,0.0449 ± 0.021
8,CCGCGAAA,0.305 ± 0.027
9,GGTGTCAA,0.474 ± 0.0055
10,CCACAACA,0.203 ± 0.049
11,CCGACACA,0.37 ± 0.028
12,AGTGACGA,0.358 ± 0.016
13,ATGTGCTA,0.396 ± 0.0083
14,AGGACCGG,-0.31 ± 0.028
15,ATGACAAC,0.241 ± 0.054
16,GACATCGA,-0.0159 ± 0.0023
17,AAATGTGT,0.432 ± 0.011
18,AGGCGCTA,0.4421 ± 0.0025
19,ATCAATAA,-0.279 ± 0.033
20,ATGTGCCG,0.0963 ± 0.036
21,AGGCTGAA,-0.124 ± 0.018
22,ACGGGCGC,0.0455 ± 0.05
23,AGCGCGAA,0.392 ± 0.014
24,ACTCTTCT,-0.264 ± 0.02
25,GCGTGTGA,0.373 ± 0.016
26,ACAGCGCG,0.258 ± 0.0087

row,Sequence,PBM E-score of 8-mer
1,CCACTCCG,-0.01631 ± 0.00014
2,TAGTGTGA,0.446 ± 0.0044
3,ATCGCACG,0.34 ± 0.023
4,GAAGGTGA,0.406 ± 0.011
5,CATGACAC,0.389 ± 0.0048
6,AGGTGATG,0.4179 ± 0.0014
7,GTGCGAAC,0.4794 ± 0.0017
8,AAAGGTAA,-0.21 ± 0.041
9,GGGTGTAC,-0.0259 ± 0.052
10,GCCTCACA,0.224 ± 0.031
11,TGTGTGAA,0.4728 ± 0.0017
12,CGCTCGGC,-0.148 ± 0.02
13,AAAAGGTG,0.442 ± 0.012
14,CCGCAGGC,0.000335 ± 0.0022
15,GGGTATTA,-0.139 ± 0.091
16,CAATCATA,-0.102 ± 0.056
17,GACGATCC,-0.0686 ± 0.12
18,TACCTGCA,-0.174 ± 0.0055
19,AAAAGGTT,-0.0316 ± 0.041
20,GTCCATGA,-0.052 ± 0.031
21,CCGCCCGA,0.0216 ± 0.052
22,GGGGGCGA,0.01664 ± 0.00016
23,GCTAAGGA,-0.08306 ± 0.00035
24,ATTCACAG,0.355 ± 0.0076
25,GCTAGCAA,0.144 ± 0.015
26,GCGTGAAC,0.405 ± 0.021

row,Sequence,PBM E-score of 8-mer
1,ATACCTGC,0.0129 ± 0.047
2,GTGTGTAA,0.214 ± 0.022
3,AGTTGCGG,0.0771 ± 0.12
4,GGATGTTA,-0.00674 ± 0.011
5,ATCGTCAC,0.403 ± 0.0068
6,AGAGGTGA,0.352 ± 0.015
7,CTGGCGAC,0.124 ± 0.059
8,ATTTCACG,0.319 ± 0.026
9,ACATCCGG,-0.0734 ± 0.061
10,ACTCAAGT,-0.000135 ± 0.051
11,CTCACCAA,0.211 ± 0.042
12,GGAGCATA,-0.0893 ± 0.017
13,ATTCTCAA,0.115 ± 0.051
14,ACGCCTGC,0.24 ± 0.0036
15,AGGTGTTG,0.4891 ± 0.0019
16,CGTGTCAG,0.31284 ± 0.00018
17,AGCTGTGA,0.404 ± 0.017
18,AGTTCACA,0.395 ± 0.0064
19,CTTAAGGC,-0.0813 ± 0.065
20,CTCCTCAA,-0.204 ± 0.024
21,GGTGAAAA,0.2007 ± 0.0014
22,ATGTGTCA,0.4653 ± 0.0037
23,AGCGCGTG,0.27 ± 0.025
24,CGTATTCA,0.165 ± 0.051
25,AGTGTTAT,0.397 ± 0.016
26,AGAGGGTA,-0.108 ± 0.023

row,Sequence,PBM E-score of 8-mer
1,CGGTGATA,0.187 ± 0.0068
2,CACTTGTC,0.402 ± 0.0079
3,ACGAGGTG,0.4446 ± 0.0042
4,CATCAAAG,-0.0524 ± 0.035
5,TAACACCA,0.451 ± 0.0075
6,CTACTCGA,-0.0985 ± 0.018
7,GAGTGCCA,0.242 ± 0.0057
8,ATTCTCAC,0.435 ± 0.017
9,AGCACCCG,0.252 ± 0.061
10,AACCTTAC,-0.000525 ± 0.043
11,ACAAGTGA,0.277 ± 0.034
12,TCTTGGCA,0.0497 ± 0.1
13,CGACTTCC,-0.183 ± 0.002
14,ACTAAACT,-0.221 ± 0.1
15,GCGTGCCA,0.163 ± 0.015
16,GCGTGCGA,0.285 ± 0.02
17,AACACCAC,0.3719 ± 0.0024
18,GAACACTA,0.051 ± 0.077
19,CTTATCAC,0.331 ± 0.023
20,CGTATGCA,-0.0979 ± 0.032
21,AACCTTTA,-0.0895 ± 0.057
